The values that follow come from PubChem BioAssay (Tox21).

Several values for one entry are separate records, joined by “and”; a condition that tells them apart may be missing. Identical values can stand only once. Records with an inconclusive call do not appear. Entries that show only a call come without a potency. Activity calls are given as the source filed them. Calls follow the shape of the dose curve; as a rule, active = well fitted curve in the direction sought with a large enough effect in the repeat runs; inconclusive = weak or mixed curves; inactive = no such curve, though single readings can be large; an effect the other way counts as inactive or inconclusive.

The target of experiment [1] is Voltage-gated inwardly rectifying potassium channel KCNH2 (Homo sapiens) (UniProt Q12809). Briefly: Human Ether-a-go-go-Related Gene (hERG) channel small molecule antagonists: fluorescence cell-based qHTS assay (AID 1671200).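 Also: hERG-expressing U2OS cells given a thallium stimulus after FluxOR II dye loading; series mostly up to about 77 µM.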 The method, boiled down: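 Quantitative HTS in hERG-U2OS cells: thallium entry through the channel reports activity, read as continuous 480/540 nm fluorescence over 2 min after stimulus addition.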

In experiment [2] the target is Cytochrome P450 3A4 (Homo sapiens) (UniProt P08684). As to the kind of experiment: Cytochrome P450 Family 3 Subfamily A Member 4 (CYP3A4) small molecule antagonists: luciferase reporter qHTS assay (AID 1671201). Also: potency is read from the fitted curve at half-maximal effect. Summed up:
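Inhibition of CYP3A4 is measured as loss of light: the enzyme converts a proluciferin substrate to luciferin, detected luminescently. Reaction ran 1 h at room temperature with NADPH regeneration after a 10 min compound preincubation.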

Experiment [3] addresses Cytochrome P450 1A2 (Homo sapiens) (UniProt P05177). As to the kind of experiment: Cytochrome P450 Family 1 Subfamily A Member 2 (CYP1A2) small molecule antagonists: luciferase reporter qHTS assay (AID 1671199). Also: potency is read from the fitted curve at half-maximal effect. The method, boiled down: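 Quantitative high-throughput format using the P450-Glo CYP1A2 system. Reaction initiated by NADPH regeneration solution, 1 h at room temperature, then stopped with detection reagent; luminescence measured 20 min later.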
Also: nearly all actives have a fitted effect of over 50% in size.

Chain of Cytochrome P450 1A2 (Homo sapiens) (P05177 whole entry, looked up): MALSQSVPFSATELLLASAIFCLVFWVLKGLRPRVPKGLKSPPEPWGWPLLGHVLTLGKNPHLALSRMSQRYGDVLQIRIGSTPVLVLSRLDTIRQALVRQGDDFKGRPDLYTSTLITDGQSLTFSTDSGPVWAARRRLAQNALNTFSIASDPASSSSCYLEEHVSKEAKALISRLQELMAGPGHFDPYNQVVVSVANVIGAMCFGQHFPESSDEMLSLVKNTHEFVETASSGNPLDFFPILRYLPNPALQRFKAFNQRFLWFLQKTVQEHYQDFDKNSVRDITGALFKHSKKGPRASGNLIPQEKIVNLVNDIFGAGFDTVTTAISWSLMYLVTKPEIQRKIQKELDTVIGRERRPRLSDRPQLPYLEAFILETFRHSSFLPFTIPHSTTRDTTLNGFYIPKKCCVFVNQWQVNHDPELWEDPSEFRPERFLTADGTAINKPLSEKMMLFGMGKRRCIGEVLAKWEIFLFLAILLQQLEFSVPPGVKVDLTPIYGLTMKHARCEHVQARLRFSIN
Chain of Voltage-gated inwardly rectifying potassium channel KCNH2 (Homo sapiens) (Q12809 whole entry, looked up): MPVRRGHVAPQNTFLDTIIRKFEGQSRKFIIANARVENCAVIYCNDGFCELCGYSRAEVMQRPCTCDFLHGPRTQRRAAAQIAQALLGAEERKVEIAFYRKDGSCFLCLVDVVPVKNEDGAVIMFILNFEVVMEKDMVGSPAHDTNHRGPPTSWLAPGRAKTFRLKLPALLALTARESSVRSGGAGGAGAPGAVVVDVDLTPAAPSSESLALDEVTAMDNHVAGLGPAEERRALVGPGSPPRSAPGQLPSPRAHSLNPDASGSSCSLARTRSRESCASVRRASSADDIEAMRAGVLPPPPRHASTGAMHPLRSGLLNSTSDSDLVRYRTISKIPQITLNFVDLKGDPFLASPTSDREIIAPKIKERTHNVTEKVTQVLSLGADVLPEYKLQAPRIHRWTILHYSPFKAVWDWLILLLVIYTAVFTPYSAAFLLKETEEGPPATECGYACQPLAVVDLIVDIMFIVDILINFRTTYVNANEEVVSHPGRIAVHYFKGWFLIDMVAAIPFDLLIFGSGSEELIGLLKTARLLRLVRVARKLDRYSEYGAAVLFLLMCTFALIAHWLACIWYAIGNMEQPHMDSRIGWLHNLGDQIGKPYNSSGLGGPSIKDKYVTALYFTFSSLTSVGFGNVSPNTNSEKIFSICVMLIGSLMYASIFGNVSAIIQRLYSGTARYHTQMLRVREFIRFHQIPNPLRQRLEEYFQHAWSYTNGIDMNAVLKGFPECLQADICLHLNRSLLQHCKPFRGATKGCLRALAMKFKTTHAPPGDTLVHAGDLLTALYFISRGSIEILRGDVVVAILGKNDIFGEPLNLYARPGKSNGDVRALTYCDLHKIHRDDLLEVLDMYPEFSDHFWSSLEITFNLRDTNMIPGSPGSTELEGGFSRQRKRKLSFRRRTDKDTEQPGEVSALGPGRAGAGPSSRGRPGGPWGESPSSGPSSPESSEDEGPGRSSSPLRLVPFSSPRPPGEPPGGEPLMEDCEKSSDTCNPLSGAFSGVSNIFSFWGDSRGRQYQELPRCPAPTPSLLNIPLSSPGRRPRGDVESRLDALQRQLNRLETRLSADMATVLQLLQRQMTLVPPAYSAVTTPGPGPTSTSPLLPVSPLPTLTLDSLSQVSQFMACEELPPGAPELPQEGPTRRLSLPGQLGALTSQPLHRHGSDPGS
Chain of Cytochrome P450 3A4 (Homo sapiens) (P08684 whole entry, looked up): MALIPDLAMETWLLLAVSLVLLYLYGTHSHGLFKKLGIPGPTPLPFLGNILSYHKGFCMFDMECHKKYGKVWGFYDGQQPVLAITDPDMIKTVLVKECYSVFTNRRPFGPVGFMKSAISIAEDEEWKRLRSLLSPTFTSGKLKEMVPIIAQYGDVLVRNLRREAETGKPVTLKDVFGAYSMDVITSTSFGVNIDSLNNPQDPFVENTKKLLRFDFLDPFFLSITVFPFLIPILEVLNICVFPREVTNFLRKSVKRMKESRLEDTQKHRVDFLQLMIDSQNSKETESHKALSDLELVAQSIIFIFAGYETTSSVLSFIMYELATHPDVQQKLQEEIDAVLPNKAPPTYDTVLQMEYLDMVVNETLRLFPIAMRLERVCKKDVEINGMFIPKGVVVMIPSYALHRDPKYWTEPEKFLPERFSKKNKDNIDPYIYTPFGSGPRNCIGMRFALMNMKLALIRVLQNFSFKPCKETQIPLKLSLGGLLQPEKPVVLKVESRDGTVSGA

For the molecule `Cc1cccc(Nc2ccccc2C(=O)O)c1C`, the Potency entry in experiment [1] and in experiment [2] was “inactive” in each case.

In the case of `Nc1cc(Cl)c(N)c(Cl)c1`, the Potency in experiment [3] is 15.8 µM (active) and 35.6 µM (active); in experiment [2] it was 3.14 µM (active) and 17.8 µM (active).

With `CC(C)[N+](C)(CCOC(=O)C1c2ccccc2Oc2ccccc21)C(C)C`, the Potency result in experiment [1] and in experiment [2] was “inactive” each time.

As to `C[C@]12CC[C@@H]3c4ccc(O)cc4CC[C@H]3[C@@H]1CC[C@@H]2O`, the Potency result in experiment [2] is “inactive”.

In the case of `CN(C)C`, the Potency entry in experiment [3] and in experiment [2] was “inactive” in each case.

For the molecule `O=S1(=O)CCCO1`, the Potency result in experiment [1] and in experiment [2] was “inactive” throughout.

Regarding `C=CN1CCCC1=O`, the Potency result in experiment [3] and in experiment [2] was “inactive” throughout.

As to `Oc1ccc(C(c2ccc(O)cc2)C(Cl)(Cl)Cl)cc1`, in experiment [3], the Potency result was “inactive”. Moreover, the Potency in experiment [2] is 17.8 µM (active) and 20 µM (active).

`CC(C)[C@@H]1CC[C@@H](C)CC1=O`: the Potency in experiment [3] is 30.9 µM (active). For the same molecule, in experiment [2], the Potency result is “inactive”.

Regarding `C[N+](C)(C)CCO`, in experiment [1], the Potency entry is “inactive”.

`Nc1cc([N+](=O)[O-])ccc1C(=O)O`: the Potency result in experiment [3] and in experiment [2] was “inactive” throughout.

`C=CC(C)(O)CCC=C(C)C` (stereo unspecified): the Potency entry in experiment [3] and in experiment [2] was “inactive” in each case.

Consider `CC(C)(C)c1cccc(C(C)(C)C)c1O`, for which the Potency in experiment [3] was 39 µM (active) and 63.3 µM (active). Besides, the Potency entry in experiment [2] was “inactive”.

For the molecule `CN1CCOCC1`, the Potency result in experiment [1] is “inactive”.

Take `Cc1ccc(C(C)(C)C)cc1`: the Potency result in experiment [3] and in experiment [2] was “inactive” throughout.

`CCC/C=C/C=O`: the Potency entry in experiment [3] and in experiment [2] was “inactive” each time.

In the case of `CC1(C)C(C=C(Cl)Cl)C1C(=O)OCc1cccc(Oc2ccccc2)c1` (stereo unspecified), the Potency result in experiment [2] is “inactive”.

Turning to `CCCCCCCCCCC(CO)CCCCCCCC` (stereo unspecified), the Potency result in experiment [3] and in experiment [2] was “inactive” throughout.

As for `C[C@]12C=CC(=O)C=C1CC[C@H]1[C@@H]3C[C@@H](O)[C@](O)(C(=O)CO)[C@@]3(C)C[C@H](O)[C@@]12F`, the Potency result in experiment [3] and in experiment [2] was “inactive” throughout.

Consider `Nc1ccc(O)c(N)c1`, for which the Potency entry in experiment [1] was “inactive”. In experiment [2], the Potency was 63.3 µM (active).
